Source: PubChem BioAssay AID1159580 (chemical genetic matrix, 2015)
Values joined by “and” are separate entries in the source; they are usually repeats but may differ in a detail not shown here. Identical values can stand only once. Out of some 5,500 compounds screened, about 2,000 (36%) were called active. Roughly 18% stayed inconclusive and do not appear here. No stated cut-off is given here; in the data, active means normalized growth mostly below about 0.91 (no sharp cut-off); inconclusive means no clear call, values can overlap the other calls; inactive means mostly above about 0.92. Some of the results follow.

Assay: chemical genetic growth profiling, strain panel (AID 1159580);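 further: tested at 20 µM; growth read once vehicle control cultures reached saturation at 30 °C; 1 = growth at the plate median or of vehicle wells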
Settings: S. cerevisiae deletion strains, growth OD

Measured: normalized growth

Nc1ncnc2c1ncn2[C@@H]1O[C@H](CO)[C@@H](O)[C@H]1O
inactive: locus YAL021C, strain ccr4, stronger effect = lower value 0.97 | locus YAL026C, strain drs2, stronger effect = lower value 0.989 | locus YAL030W, strain snc1, stronger effect = lower value 0.995 | locus YBL061C, strain skt5, stronger effect = lower value 0.98 | locus YBR009C, strain hhf1, stronger effect = lower value 0.987 | locus YBR021W, strain FUR4, stronger effect = lower value 1.13 | locus YBR023C, strain chs3, stronger effect = lower value 0.972 | locus YBR171W, strain sec66, stronger effect = lower value 0.968 | locus YBR229C, strain ROT2, stronger effect = lower value 0.951 | locus YBR231C, strain swc5, stronger effect = lower value 1 | locus YBR279W, strain paf1, stronger effect = lower value 0.991 | locus YCL011C, strain gbp2, stronger effect = lower value 0.975 | locus YCL016C, strain dcc1, stronger effect = lower value 0.953 | locus YCL029C, strain bik1, stronger effect = lower value 0.972 | locus YCL061C, strain MRC1, stronger effect = lower value 0.966 | locus YCL069W, strain vba3, stronger effect = lower value 0.985 | locus YCR088W, strain abp1, stronger effect = lower value 0.994 | locus YDL005C, strain med2, stronger effect = lower value 0.992 | locus YDL035C, strain GPR1, stronger effect = lower value 0.987 | locus YDL040C, strain nat1, stronger effect = lower value 0.99 | locus YDL074C, strain BRE1, stronger effect = lower value 1.02 | locus YDL101C, strain DUN1, stronger effect = lower value 0.97 | locus YDL134C, strain PPH21, stronger effect = lower value 0.983 | locus YDL185W, strain tfp1, stronger effect = lower value 0.955 | locus YDL192W, strain arf1, stronger effect = lower value 0.982 | locus YDR001C, strain nth1, stronger effect = lower value 0.986 | locus YDR069C, strain doa4, stronger effect = lower value 1.02 | locus YDR101C, strain arx1, stronger effect = lower value 1.03 | locus YDR137W, strain rgp1, stronger effect = lower value 0.96 | locus YDR159W, strain sac3, stronger effect = lower value 0.994 | locus YDR162C, strain NBP2, stronger effect = lower value 0.948 | locus YDR195W, strain ref2 1.01 | locus YDR297W, strain sur2, stronger effect = lower value 0.985 | locus YDR318W, strain mcm21, stronger effect = lower value 0.973 | locus YDR334W, strain swr1, stronger effect = lower value 0.986 | locus YDR335W, strain msn5, stronger effect = lower value 0.987 | locus YDR388W, stronger effect = lower value 0.948 | locus YDR392W, strain spt3, stronger effect = lower value 0.904 | locus YDR502C, strain sam2, stronger effect = lower value 0.997 | locus YEL003W, strain gim4, stronger effect = lower value 0.994 | locus YEL037C, strain rad23, stronger effect = lower value 0.99 | locus YEL061C, strain CIN8 (second series), stronger effect = lower value 0.987 | locus YEL061C, strain CIN8, stronger effect = lower value 0.986 | locus YER015W, strain faa2, stronger effect = lower value 0.986 | locus YER016W, strain bim1, stronger effect = lower value 0.997 | locus YER110C, stronger effect = lower value 0.975 | locus YER111C, strain swi4, stronger effect = lower value 0.977 | locus YER155C, strain BEM2 (second series), stronger effect = lower value 1.01 | locus YER155C, strain BEM2, stronger effect = lower value 0.974 | locus YER167W, strain BCK2, stronger effect = lower value 0.988 | locus YFR010W, strain ubp6, stronger effect = lower value 0.99 | locus YGL078C, strain dbp3, stronger effect = lower value 0.986 | locus YGL086W, strain mad1, stronger effect = lower value 1.03 | locus YGL167C, strain pmr1, stronger effect = lower value 0.981 | locus YGL173C, strain kem1, stronger effect = lower value 0.98 | locus YGL227W, strain vid30, stronger effect = lower value 0.987 | locus YGL240W, strain doc1, stronger effect = lower value 0.989 | locus YGL248W, strain PDE1, stronger effect = lower value 0.979 | locus YGL253W, strain hxk2, stronger effect = lower value 0.988 | locus YGR135W, strain pre9, stronger effect = lower value 0.975 | locus YGR229C, strain SMI1, stronger effect = lower value 1 | locus YGR252W, strain gcn5, stronger effect = lower value 0.959 | locus YHR013C, strain ard1, stronger effect = lower value 0.955 | locus YHR027C, strain rpn1, stronger effect = lower value 0.981 | locus YHR030C, strain SLT2, stronger effect = lower value 0.994 and 1.01 | locus YHR079C, strain IRE1 (second series), stronger effect = lower value 0.982 | locus YHR079C, strain IRE1, stronger effect = lower value 1.03 | locus YHR094C, strain hxt1, stronger effect = lower value 0.97 | locus YHR129C, strain ARP1, stronger effect = lower value 0.995 | locus YHR142W, strain chs7, stronger effect = lower value 0.939 | locus YHR200W, strain rpn10, stronger effect = lower value 0.986 | locus YIL066C, strain RNR3, stronger effect = lower value 0.978 | locus YIL073C, strain SPO22, stronger effect = lower value 0.947 | locus YIL125W, strain kgd1, stronger effect = lower value 0.98 | locus YIR030C, strain dcg1, stronger effect = lower value 0.976 | locus YJL092W, strain hpr5, stronger effect = lower value 0.984 | locus YJL095W, strain BCK1 (second series), stronger effect = lower value 0.987 | locus YJL095W, strain BCK1, stronger effect = lower value 0.983 and 1.02 | locus YJL115W, strain asf1, stronger effect = lower value 0.987 | locus YJL129C, strain trk1, stronger effect = lower value 0.972 | locus YJL134W, strain LCB3, stronger effect = lower value 0.985 | locus YJL154C, strain vps35, stronger effect = lower value 0.999 | locus YJL164C, strain tpk1, stronger effect = lower value 0.981 | locus YJL166W, strain qcr8, stronger effect = lower value 0.969 | locus YJL168C, strain set2, stronger effect = lower value 0.99 | locus YJL187C, strain SWE1 (second series), stronger effect = lower value 0.968 | locus YJL187C, strain SWE1, stronger effect = lower value 0.992 | locus YJR043C, strain POL32, stronger effect = lower value 0.992
